SARS 3CLpro inh = SARS-CoV 3CLpro protease inhibition. recombinant SARS-CoV 3CLpro, quenched FRET peptide cleavage. inhibition, % at 6 µM. 290,000 tested, 0.14% active. AID 1706; in the data active means inhibition above about 12%
DUSP3 inh = DUSP3 (human) phosphatase inhibition. P51452. recombinant VHR phosphatase, pNPP absorbance. inhibition, % at 13.3 µM. 290,000 tested, 0.52% active; in the data active means inhibition above about 50%
CCHF vOTU inh = CCHFV vOTU protease inhibition; inhibition, % at 11.5 µM; 370,000 tested, 0.55% active; Pep-AMC fluorescence; AID 651958; in the data active means inhibition above about 30%
RecA splice inh = Mtb RecA intein splicing inhibition; P9WHJ3; cell-free RecA intein splicing, fluorescence; inhibition, % (test concentration not listed); 290,000 tested, 0.75% active; AID 2221; in the data active means inhibition above about 30%
GDH-TPI counter-1 = counter-screen for M. tuberculosis FBA inhibitors: GDH-TPI coupled enzymes; GDH-TPI coupled enzyme counterscreen, NADH absorbance; inhibition, % at 4.8 µM; 360,000 tested, 1.2% active; in the data active means inhibition above about 30%
FBA Mtb inh = inhibitors of M. tuberculosis fructose-bisphosphate aldolase; purified M. tuberculosis FBA, fluorescence read-out; 360,000 tested, 2.3% active; AID 588726; P9WQA3; inhibition, % at 1 µM
Mtb FBA inh conf = confirmation of M. tuberculosis fructose-bisphosphate aldolase inhibitors; purified M. tuberculosis FBA, fluorescence read-out; inhibition, % at 1 µM; 5,600 tested, 78% active; shares compounds with FBA Mtb inh
GDH-TPI counter-2 = GDH-TPI inhibition counter-screen for FBA inhibitors. shares compounds with FBA Mtb inh. GDH-TPI coupled enzyme counterscreen, fluorescence. inhibition, % at 1 µM. 5,600 tested, 81% active; in the data active means inhibition above about 10%
Of the large screens only hits and unclear results are named; the others gave an inactive call (follow-up assays come after a bar, where shown). Rows were chosen to be rich in hits. Some 4.7% of all compounds tested hit in one or more screens of this group. Unless noted, no stated cut-off is given here; in the data, active means inhibition above about 27%; inactive means the rest.

Cc1cccc2c(N)c3c(nc12)N(C)CC3	FBA Mtb inh 31 | Mtb FBA inh conf 77 | GDH-TPI counter-2 45
COc1ccc2[nH]c(=O)c(-c3noc(-c4ccccc4)n3)cc2c1	FBA Mtb inh 32.0 | Mtb FBA inh conf 164.6 | GDH-TPI counter-2 117.1
Cc1cc(OC(C)C(=O)NCCN2CCOCC2)c2c(C)c(C)c(=O)oc2c1 (stereo unspecified)	FBA Mtb inh 51 | Mtb FBA inh conf 116 | GDH-TPI counter-2 94
Cc1cccc(NC(=O)N2CCN(Cc3ccccc3)CC2)c1	none
Cc1noc(C)c1C(=O)NC(C)c1ccc(Cl)cc1Cl (stereo unspecified)	none
COc1cccc2c(=O)c3c(oc12)CCCC3	FBA Mtb inh 45 (no result: SARS 3CLpro inh, DUSP3 inh, RecA splice inh) | Mtb FBA inh conf 131 | GDH-TPI counter-2 94
CN(C)CCCNc1nc(-c2ccccc2)c2c(c1C#N)CC(C)(C)OC2	FBA Mtb inh 44.9 | Mtb FBA inh conf 107.4 | GDH-TPI counter-2 84.5
CN(c1ccc(NC(=O)Cc2cn(C)c3ccccc23)cc1)c1ccccn1	none (no result: SARS 3CLpro inh, DUSP3 inh, RecA splice inh, GDH-TPI counter-1, FBA Mtb inh)
CCN(CC)C(=O)Cn1cc(C(=O)C(=O)N2CCN(c3ccc([N+](=O)[O-])cc3)CC2)c2ccccc21	none
O=c1[nH]c2cc3c(cc2cc1CN(Cc1cccnc1)Cc1nnnn1Cc1ccco1)OCCO3	FBA Mtb inh 34.1 | Mtb FBA inh conf inactive | GDH-TPI counter-2 inactive
COc1ccc(C(=O)N(CN2CCCC2=O)c2cc(C)on2)cc1OC	none
CN(C)c1cccc2c(S(=O)(=O)NC(=O)[C@H]3O[C@@H](n4cnc5c(N)ncnc54)[C@H](O)[C@@H]3O)cccc12	none (no result: SARS 3CLpro inh, DUSP3 inh, RecA splice inh, GDH-TPI counter-1)
CC1(C)CC(=O)C2=C(C1)N(CCN1CCOCC1)C1=C(C(=O)CC(C)(C)C1)C2c1cccc(Cl)c1	FBA Mtb inh 29.9 | Mtb FBA inh conf inactive | GDH-TPI counter-2 inactive
N#Cc1c(NCCN)nc(-c2ccccc2)c2c1CCCC2	none
O=C(NCCc1ccc(F)cc1)N[C@@H](Cc1ccccc1)C(=O)O	none
CCOC(=O)c1ccc(NC(=O)NCc2ccc(OC)cc2)cc1	none
CCS(=O)(=O)Nc1c(C(=O)O)[nH]c2ccccc12	FBA Mtb inh 46 | Mtb FBA inh conf 76 | GDH-TPI counter-2 63
c1ccc(CSc2ccc(-c3ccco3)nn2)cc1	none
CCN(CC)c1c([N+](=O)[O-])c(=O)n(C)c2ccccc12	none
CN1CCC(Oc2ccccc2Sc2ccccc2)CC1	FBA Mtb inh 29 | Mtb FBA inh conf 167 | GDH-TPI counter-2 130
CCCCn1nc2cc(C(=O)NCc3ccc(OC)cc3)ccc2c1OCC	FBA Mtb inh 39.9 | Mtb FBA inh conf 94.2 | GDH-TPI counter-2 85.4
O=C(Cc1ccccc1F)Nc1cc(S(=O)(=O)N2CCCCC2)ccc1N1CCOCC1	none (no result: SARS 3CLpro inh, DUSP3 inh, RecA splice inh)
O=C(NN=C(c1ccccc1)c1ccccc1)C(CCl)C1CCCCC1 (stereo unspecified)	none (no result: SARS 3CLpro inh, DUSP3 inh, RecA splice inh)
COc1cc(OC)c(Cl)cc1N	FBA Mtb inh 45.3 | Mtb FBA inh conf 67.0 | GDH-TPI counter-2 51.0
CCCn1nnc(NC(=S)NC(=O)c2cccs2)n1	FBA Mtb inh 37.4 | Mtb FBA inh conf 39.2 | GDH-TPI counter-2 24.7
CCOc1ccc(NC(=O)C(C)Oc2ccc(C#N)cc2)cc1S(=O)(=O)N1CCCC1 (stereo unspecified)	none (no result: SARS 3CLpro inh, DUSP3 inh, RecA splice inh)
CCC1(C)Cc2ccccc2-c2nc3n(c(=O)c21)CC(C(=O)O)S3 (stereo unspecified)	FBA Mtb inh 39.5 | Mtb FBA inh conf inactive | GDH-TPI counter-2 inactive
CCC(=O)N1CCN=C1SCc1cccc(F)c1	none
Cc1ccc(N(C(=O)c2ccco2)C(C(=O)NC2CCCC2)c2cccnc2)cc1C (stereo unspecified)	none
CCCn1nc2cc(C(=O)NCc3ccccc3OC)ccc2c1OCC	FBA Mtb inh 42.4 | Mtb FBA inh conf inactive | GDH-TPI counter-2 inactive
Cc1cc(C)c2c(N)c3cccc(C)c3nc2n1	FBA Mtb inh 65.5 | Mtb FBA inh conf 133.2 | GDH-TPI counter-2 110.9
Cc1cc(=O)oc2c(C)c(OCC(=O)N3CCC(C(=O)O)(c4ccccc4)CC3)ccc12	FBA Mtb inh 35.1 | Mtb FBA inh conf inactive | GDH-TPI counter-2 inactive
